Experimental data as given in the supplement of paper PMC10849652.
Targets with a hit are over-represented here; the source holds about 7,900 in all. About 0.6% of all pairs of compound and target were hits. A number with no mark means an inactive call.

Experiments:
Assay in all cases: log2 fold change, soluble protein after heating vs DMSO (PISA); higher = thermal stabilisation; K562 cells, 10 uM, 30 min; active = over 0.2 and 3.5 SD of the protein, either way, in both replicates (recomputed)
[1] = compound: NC(=O)Nc1cc(-c2cccc(F)c2)sc1C(=O)N[C@H]1CCCNC1
How it was run: (§1)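 Soluble protein was quantified by TMTpro 16plex LC-MS/MS after channel sums were equalised. It was obtained as the supernatant after 21,000xg for 90 min from pooled aliquots of K562 cells (2×10^6 cells/mL, 10 μM compound, 30 min) heated for 3 min across 48°C-58°C and extracted in PBS with 0.5% NP-40 at 4°C. Thermal stability values are relative to control samples and come from duplicates. They are given as log2 fold changes.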

[2] = compound: NC(=O)c1cnc(N[C@@H]2CCCC[C@@H]2N)nc1Nc1cccc(-n2nccn2)c1
How it was run: as §1

[3] = compound: NC1(c2ccc(-c3nc4ccn5c(=O)[nH]nc5c4cc3-c3ccccc3)cc2)CCC1
How it was run: as §1

[4] = compound: NCC(=O)Nc1ccc(-n2nc(C(F)(F)F)cc2-c2ccc3c(ccc4ccccc43)c2)cc1
How it was run: as §1

entinostat = compound: Nc1ccccc1NC(=O)c1ccc(CNC(=O)OCc2cccnc2)cc1 [entinostat]
How it was run: as §1

vorinostat = compound: O=C(CCCCCCC(=O)Nc1ccccc1)NO [vorinostat]
How it was run: as §1

citarinostat = compound: O=C(CCCCCCNC(=O)c1cnc(N(c2ccccc2)c2ccccc2Cl)nc1)NO [citarinostat]
How it was run: as §1

silmitasertib = compound: O=C(O)c1ccc2c(c1)nc(Nc1cccc(Cl)c1)c1ccncc12 [silmitasertib]
How it was run: as §1

[5] = compound: O=C1NC(=O)C(c2cnc3ccccn23)=C1c1cn2c3c(cc(F)cc13)CN(C(=O)N1CCCCC1)CC2
How it was run: as §1

[6] = compound: c1cc(OCCN2CCCCC2)cc(-c2n[nH]c3ccc(-c4nnc[nH]4)cc23)c1
How it was run: as §1

Chain of UniProt P52895 (P52895 whole entry, looked up): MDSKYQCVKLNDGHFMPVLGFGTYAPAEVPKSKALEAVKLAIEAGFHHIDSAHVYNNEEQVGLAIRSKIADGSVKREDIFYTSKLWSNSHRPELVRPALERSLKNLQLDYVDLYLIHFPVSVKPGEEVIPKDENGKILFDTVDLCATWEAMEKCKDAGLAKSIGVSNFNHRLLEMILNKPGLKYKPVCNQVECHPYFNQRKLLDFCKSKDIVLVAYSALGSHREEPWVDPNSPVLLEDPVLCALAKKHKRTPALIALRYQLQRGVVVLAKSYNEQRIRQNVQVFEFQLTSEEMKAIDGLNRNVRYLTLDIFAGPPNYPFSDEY
Chain of UniProt Q9UKG1 (Q9UKG1 whole entry, looked up): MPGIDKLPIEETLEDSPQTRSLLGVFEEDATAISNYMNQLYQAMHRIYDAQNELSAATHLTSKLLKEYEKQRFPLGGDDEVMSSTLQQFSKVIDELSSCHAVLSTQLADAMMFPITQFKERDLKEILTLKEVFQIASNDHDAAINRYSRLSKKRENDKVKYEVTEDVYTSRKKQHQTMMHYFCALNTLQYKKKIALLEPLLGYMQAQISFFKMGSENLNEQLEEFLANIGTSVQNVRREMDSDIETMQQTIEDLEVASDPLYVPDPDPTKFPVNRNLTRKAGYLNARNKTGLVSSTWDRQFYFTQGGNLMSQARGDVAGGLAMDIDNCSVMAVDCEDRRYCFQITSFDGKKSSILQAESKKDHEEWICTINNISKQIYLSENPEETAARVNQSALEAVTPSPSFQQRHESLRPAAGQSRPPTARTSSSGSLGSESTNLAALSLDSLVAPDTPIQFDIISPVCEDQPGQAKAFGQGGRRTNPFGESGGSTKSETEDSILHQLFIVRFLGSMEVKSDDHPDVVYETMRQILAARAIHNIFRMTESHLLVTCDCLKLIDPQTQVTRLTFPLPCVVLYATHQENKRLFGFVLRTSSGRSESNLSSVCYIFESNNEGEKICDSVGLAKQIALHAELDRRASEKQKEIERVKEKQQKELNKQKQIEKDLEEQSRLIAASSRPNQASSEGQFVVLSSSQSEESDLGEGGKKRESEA
Chain of UniProt Q96KE9 (Q96KE9 whole entry, looked up): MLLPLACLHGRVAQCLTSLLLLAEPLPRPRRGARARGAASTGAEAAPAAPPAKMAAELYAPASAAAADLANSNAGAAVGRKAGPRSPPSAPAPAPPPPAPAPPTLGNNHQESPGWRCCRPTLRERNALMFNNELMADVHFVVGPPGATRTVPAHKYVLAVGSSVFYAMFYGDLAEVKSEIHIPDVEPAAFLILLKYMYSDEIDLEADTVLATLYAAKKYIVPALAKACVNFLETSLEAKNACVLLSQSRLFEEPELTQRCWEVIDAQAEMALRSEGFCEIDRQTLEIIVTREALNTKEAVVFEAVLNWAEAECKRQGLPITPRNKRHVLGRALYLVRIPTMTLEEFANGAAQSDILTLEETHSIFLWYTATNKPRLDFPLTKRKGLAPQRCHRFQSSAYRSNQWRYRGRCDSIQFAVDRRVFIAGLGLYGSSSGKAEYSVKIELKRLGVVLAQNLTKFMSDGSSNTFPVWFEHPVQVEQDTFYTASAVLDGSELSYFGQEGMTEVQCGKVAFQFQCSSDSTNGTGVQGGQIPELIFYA
Chain of UniProt P30837 (P30837 whole entry, looked up): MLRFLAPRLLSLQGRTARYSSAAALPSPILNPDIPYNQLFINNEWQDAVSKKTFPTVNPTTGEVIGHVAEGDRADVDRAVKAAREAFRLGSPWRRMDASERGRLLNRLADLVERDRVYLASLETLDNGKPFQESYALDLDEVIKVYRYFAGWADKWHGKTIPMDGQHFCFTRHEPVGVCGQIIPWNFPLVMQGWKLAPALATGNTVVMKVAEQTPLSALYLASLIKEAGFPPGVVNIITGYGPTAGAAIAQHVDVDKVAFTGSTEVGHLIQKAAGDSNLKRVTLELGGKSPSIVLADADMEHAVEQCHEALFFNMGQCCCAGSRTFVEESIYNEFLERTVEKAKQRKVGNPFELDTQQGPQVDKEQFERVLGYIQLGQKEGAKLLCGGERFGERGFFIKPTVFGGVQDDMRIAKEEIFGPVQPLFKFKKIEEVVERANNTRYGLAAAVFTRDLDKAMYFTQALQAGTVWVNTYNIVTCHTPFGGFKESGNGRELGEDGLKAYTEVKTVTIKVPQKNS
Chain of UniProt O14965 (O14965 whole entry, looked up): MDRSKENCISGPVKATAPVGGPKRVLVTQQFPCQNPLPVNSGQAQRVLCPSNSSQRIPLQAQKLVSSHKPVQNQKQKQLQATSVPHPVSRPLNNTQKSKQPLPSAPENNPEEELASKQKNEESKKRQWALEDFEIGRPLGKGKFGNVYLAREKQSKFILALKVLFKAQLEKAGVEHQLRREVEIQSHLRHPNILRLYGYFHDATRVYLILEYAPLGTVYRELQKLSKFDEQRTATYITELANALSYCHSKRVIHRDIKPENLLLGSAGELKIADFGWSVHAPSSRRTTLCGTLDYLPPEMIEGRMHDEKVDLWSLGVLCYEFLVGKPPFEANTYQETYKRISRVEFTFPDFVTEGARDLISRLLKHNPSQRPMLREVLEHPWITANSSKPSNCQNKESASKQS
Chain of UniProt P55957 (P55957 whole entry, looked up): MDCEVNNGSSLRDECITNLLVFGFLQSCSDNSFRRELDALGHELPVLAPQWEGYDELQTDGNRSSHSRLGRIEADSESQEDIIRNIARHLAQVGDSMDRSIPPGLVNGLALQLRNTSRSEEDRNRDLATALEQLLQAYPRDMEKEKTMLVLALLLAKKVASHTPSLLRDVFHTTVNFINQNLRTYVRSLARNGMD
Chain of UniProt O95870 (O95870 whole entry, looked up): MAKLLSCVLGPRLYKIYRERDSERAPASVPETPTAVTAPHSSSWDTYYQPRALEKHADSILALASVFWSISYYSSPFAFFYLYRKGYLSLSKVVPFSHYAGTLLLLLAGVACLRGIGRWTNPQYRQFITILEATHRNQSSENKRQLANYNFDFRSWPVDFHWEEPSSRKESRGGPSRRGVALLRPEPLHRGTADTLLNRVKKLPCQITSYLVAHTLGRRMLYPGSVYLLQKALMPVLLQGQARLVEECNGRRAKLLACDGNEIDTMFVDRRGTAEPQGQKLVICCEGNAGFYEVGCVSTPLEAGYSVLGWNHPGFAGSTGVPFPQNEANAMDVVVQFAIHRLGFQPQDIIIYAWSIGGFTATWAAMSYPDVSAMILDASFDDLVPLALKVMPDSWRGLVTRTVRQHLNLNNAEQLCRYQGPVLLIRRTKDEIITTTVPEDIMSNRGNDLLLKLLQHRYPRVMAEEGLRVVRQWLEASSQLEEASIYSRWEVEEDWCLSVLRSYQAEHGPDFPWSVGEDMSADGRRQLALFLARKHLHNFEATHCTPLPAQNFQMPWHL
Chain of UniProt Q93084 (Q93084 whole entry, looked up): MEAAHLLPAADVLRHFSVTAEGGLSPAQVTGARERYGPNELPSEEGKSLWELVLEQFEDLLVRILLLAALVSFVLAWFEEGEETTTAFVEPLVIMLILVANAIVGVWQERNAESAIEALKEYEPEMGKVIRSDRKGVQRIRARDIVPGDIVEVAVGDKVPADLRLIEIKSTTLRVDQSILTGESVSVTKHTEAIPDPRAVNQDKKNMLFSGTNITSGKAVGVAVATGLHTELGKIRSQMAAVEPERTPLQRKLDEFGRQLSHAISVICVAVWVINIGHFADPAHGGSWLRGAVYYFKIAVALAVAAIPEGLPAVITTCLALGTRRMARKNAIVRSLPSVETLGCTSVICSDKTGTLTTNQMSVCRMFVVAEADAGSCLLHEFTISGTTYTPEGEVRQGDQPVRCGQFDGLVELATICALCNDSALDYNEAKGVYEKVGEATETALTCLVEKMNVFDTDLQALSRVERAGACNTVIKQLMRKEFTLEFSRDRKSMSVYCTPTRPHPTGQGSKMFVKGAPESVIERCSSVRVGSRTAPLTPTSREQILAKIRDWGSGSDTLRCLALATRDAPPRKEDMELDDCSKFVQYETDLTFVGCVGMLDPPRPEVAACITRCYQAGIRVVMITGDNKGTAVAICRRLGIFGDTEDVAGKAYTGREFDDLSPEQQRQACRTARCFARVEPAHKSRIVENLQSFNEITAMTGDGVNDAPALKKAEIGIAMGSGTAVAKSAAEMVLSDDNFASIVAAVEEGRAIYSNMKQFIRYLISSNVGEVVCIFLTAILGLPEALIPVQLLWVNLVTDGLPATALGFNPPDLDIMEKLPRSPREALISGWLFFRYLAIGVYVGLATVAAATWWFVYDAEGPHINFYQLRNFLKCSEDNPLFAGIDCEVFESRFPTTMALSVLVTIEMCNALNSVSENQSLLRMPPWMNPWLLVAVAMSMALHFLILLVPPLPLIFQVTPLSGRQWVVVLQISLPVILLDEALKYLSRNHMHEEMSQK
Chain of UniProt P42330 (P42330 whole entry, looked up): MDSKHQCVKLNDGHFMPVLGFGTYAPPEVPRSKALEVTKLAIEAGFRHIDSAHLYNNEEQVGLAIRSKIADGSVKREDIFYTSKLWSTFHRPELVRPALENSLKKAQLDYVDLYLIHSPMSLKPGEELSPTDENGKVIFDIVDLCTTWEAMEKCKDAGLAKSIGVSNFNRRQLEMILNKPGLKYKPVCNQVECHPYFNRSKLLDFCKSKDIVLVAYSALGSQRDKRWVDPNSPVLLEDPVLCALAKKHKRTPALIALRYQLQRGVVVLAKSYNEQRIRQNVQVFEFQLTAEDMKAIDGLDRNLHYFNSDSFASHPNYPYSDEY
Chain of UniProt P24666 (P24666 whole entry, looked up): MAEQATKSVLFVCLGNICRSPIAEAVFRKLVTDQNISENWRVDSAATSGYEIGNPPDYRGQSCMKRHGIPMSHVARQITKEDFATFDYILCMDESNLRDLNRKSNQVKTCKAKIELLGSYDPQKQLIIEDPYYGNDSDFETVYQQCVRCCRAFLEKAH
Chain of UniProt Q9NX38 (Q9NX38 whole entry, looked up): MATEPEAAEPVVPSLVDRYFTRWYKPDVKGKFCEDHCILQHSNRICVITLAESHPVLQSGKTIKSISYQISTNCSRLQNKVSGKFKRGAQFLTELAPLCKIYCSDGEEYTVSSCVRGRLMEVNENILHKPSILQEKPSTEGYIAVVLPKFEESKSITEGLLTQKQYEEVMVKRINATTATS

Target | log2 fold change [1] | log2 fold change [2] | log2 fold change [3] | log2 fold change [4] | log2 fold change (entinostat) | log2 fold change (vorinostat) | log2 fold change (citarinostat) | log2 fold change (silmitasertib) | log2 fold change [5] | log2 fold change [6]
ACP1 isoform 2 (UniProt P24666) | 0.048 | -0.018 | -0.086 | -0.041 | 0.041 | 0.159 | 0.005 | -0.005 | -0.149 | -0.044
ABHD16A (UniProt O95870) | -0.026 | 0.026 | 0.113 | 0.049 | -0.02 | 0.055 | 0.026 | -0.022 | 0.005 | 0.008
ATG9A (UniProt Q7Z3C6) | 0.019 | 0 | -0.262 | 0.038 | 0.008 | 0.061 | 0.059 | -0.023 | 0.019 | -0.013
ARPP19 (UniProt P56211) | -0.049 | -0.075 | -0.019 | 0.046 | 0.027 | -0.038 | 0.1 | 0 | 0.026 | -0.051
ANXA5 (UniProt P08758) | -0.021 | -0.044 | -0.139 | -0.031 | 0.055 | 0.027 | 0.115 | 0 | -0.045 | -0.008
ACADVL isoform 3 (UniProt P49748) | -0.025 | -0.036 | -0.021 | -0.032 | 0 | -0.019 | 0.043 | -0.015 | -0.014 | -0.028
ABITRAM (UniProt Q9NX38) | -0.018 | -0.12 | -0.194 | 0.008 | 0.008 | -0.089 | 0.046 | 0.094 | -0.015 | -0.006
AUP1 (UniProt Q9Y679) | -0.013 | -0.082 | -0.236 (active) | -0.107 | 0.061 | 0.135 | 0.067 | 0.019 | 0.064 | -0.051
AKR1C2 (UniProt P52895) | 0.133 | -0.092 | 0.206 | -0.006 | -0.129 | 0.012 | 0.018 | 0.257 | 0.079 | -0.076
APPL1 (UniProt Q9UKG1) | -0.032 | -0.012 | -0.023 | -0.043 | -0.053 | 0.009 | 0.04 | 0.022 | -0.046 | 0.07
ARL6IP6 (UniProt Q8N6S5) | -0.085 | -0.125 | -0.073 | -0.015 | -0.021 | -0.007 | -0.058 | -0.014 | 0.011 | -0.059
ALDH1B1 (UniProt P30837) | 0 | -0.039 | -0.065 | -0.054 | -0.019 | 0.281 (active) | 0.051 | -0.037 | -0.015 | 0.058
ARGLU1 (UniProt Q9NWB6) | -0.089 | 0.01 | 0.168 | -0.08 | -0.071 | -0.061 | 0.026 | -0.245 | 0.319 | -0.208
ATP2A3 isoform 2 (UniProt Q93084) | -0.008 | 0.007 | -0.096 | -0.072 | 0.035 | -0.018 | 0.019 | 0.068 | -0.069 | -0.05
ATP12A isoform 2 (UniProt P54707) | -0.115 | 0.049 | 0.075 | 0.003 | -0.072 | -0.035 | -0.033 | -0.033 | -0.032 | -0.037
BTBD6 (UniProt Q96KE9) | 0.054 | 0.102 | 0.469 | 0.199 | -0.039 | 0.081 | 0.273 | -0.352 | -0.011 | 0.118
AGRN (UniProt O00468) | 0.016 | 0.053 | 0.033 | 0.02 | 0.035 | -0.126 | 0.01 | -0.073 | 0.087 | -0.238
ANP32E (UniProt Q9BTT0) | 0.029 | -0.043 | 0.014 | 0.063 | 0.016 | 0.01 | 0.116 | 0.083 | -0.233 | -0.036
B4GALNT1 (UniProt Q00973) | -0.001 | -0.062 | -0.093 | 0.092 | 0.02 | 0.003 | 0.538 (active) | 0.062 | -0.095 | 0.064
BOP1 (UniProt Q14137) | 0.002 | -0.027 | 0.04 | -0.018 | -0.004 | 0.107 | 0.035 | 0.038 | -0.351 (active) | -0.073
BID isoform 2 (UniProt P55957) | 0.032 | 0.019 | -0.037 | 0.052 | -0.018 | -0.039 | 0.006 | -0.008 | 0.042 | 0.005
ARFGAP2 (UniProt Q8N6H7) | -0.007 | -0.097 | -0.08 | -0.014 | 0.037 | -0.017 | 0.015 | 0.017 | -0.016 | -0.035
AKT2 (UniProt P31751) | -0.008 | -0.266 (active) | 1.18 (active) | -0.051 | 0.085 | 0.022 | 0.077 | -0.026 | -0.017 | -0.013
ATP6V1C1 (UniProt P21283) | -0.015 | -0.135 | -0.173 | -0.09 | 0.062 | 0.039 | 0.008 | 0.03 | 0.025 | -0.103
ATR (UniProt Q13535) | -0.003 | 0.002 | 0.044 | -0.089 | 0.017 | 0.057 | 0.039 | 0.035 | -0.058 | -0.066
BZW2 (UniProt Q9Y6E2) | 0.019 | -0.055 | -0.225 | -0.066 | 0.047 | -0.003 | 0.044 | -0.001 | -0.044 | -0.069
AKR1C3 (UniProt P42330) | 0.119 | 0.064 | 0.235 | -0.032 | 0.106 | -0.058 | 0.049 | 0.126 | 0.211 | 0.154
AURKA (UniProt O14965) | 0.077 | -0.02 | 0.059 | -0.033 | -0.072 | -0.06 | -0.036 | 0.015 | 0.105 | -0.328
BRAP (UniProt Q7Z569) | 0.056 | -0.063 | -0.113 | -0.015 | 0.003 | 0.069 | 0.037 | 0.073 | 0.124 | 0.064
ACP1 (UniProt P24666) | -0.079 | -0.24 | -0.002 | -0.199 | 0.093 | 0.01 | 0.012 | 0.088 | -0.074 | -0.014
